GPR151 ag – activators of human GPR151 | Q8TDV0 | activation, % at 11.2 µM | 650,000 compounds, 1% hits | AID 1508602 | PathHunter beta-arrestin GPR151 cells, luminescence; in the data active = activation above about 4.9%;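 also: 0% = median of compound wells and 100% = cells with positive control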
Target sequence (Q8TDV0 whole entry, looked up): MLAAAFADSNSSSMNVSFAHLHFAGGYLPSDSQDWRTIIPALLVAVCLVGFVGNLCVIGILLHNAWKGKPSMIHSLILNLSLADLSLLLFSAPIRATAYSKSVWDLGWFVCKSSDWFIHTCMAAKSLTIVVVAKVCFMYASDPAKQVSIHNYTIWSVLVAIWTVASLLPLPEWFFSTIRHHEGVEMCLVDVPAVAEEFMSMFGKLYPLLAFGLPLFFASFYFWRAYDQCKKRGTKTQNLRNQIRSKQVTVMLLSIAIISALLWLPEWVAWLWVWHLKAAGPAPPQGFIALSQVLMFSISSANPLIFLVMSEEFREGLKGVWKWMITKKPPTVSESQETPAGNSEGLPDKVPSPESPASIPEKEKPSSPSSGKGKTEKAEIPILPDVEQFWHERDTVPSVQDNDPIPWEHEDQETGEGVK
FBW7 act – activators of human E3 ligase FBW7 | Q969H0 | AlphaScreen FBW7–phospho-cyclin E peptide binding, activator screen | normalized activity (activation), % at 26.1 µM | 650,000 compounds, 0.13% hits; in the data active = normalized activity above about 1.9%;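 also: purified mutant Fbw7 with reduced substrate affinity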
TEAD-YAP block – TEAD-YAP interaction inhibition | 640,000 compounds, 1.4% hits | AID 1259422 | inhibition, % at 9.12 µM | HEK-TIYL cells, TEAD-Gal4/YAP UAS-luciferase luminescence; in the data active = inhibition above about 32%;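 also: 0% = median of test compound wells and 100% = reference inhibitor wells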
MITF inh – blocks human microphthalmia-associated transcription factor | O75030 | AID 1259374 | AlphaScreen MITF homodimerization, bead proximity signal | 650,000 compounds, 0.91% hits | inhibition, % at 2.6 µM; in the data active = inhibition above about 50%;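 also: 0% = vehicle wells with protein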
The depositor's hits bear a star; ! = repeats disagree. Shown are actives, neighbours in structure and some others; about 3.5% of the full set was active somewhere.

SMILES | GPR151 ag | FBW7 act | TEAD-YAP block | MITF inh
COc1cc(CNc2nccn3c(-c4cccc(O)c4)cnc23)cc(OC)c1OC | 0.6 | 2.1* | 0.0 | -1.1
CCOC(=O)c1c(C)[nH]c(C(=O)C(C)OC(=O)CSCc2c(C)noc2C)c1C (configuration not stated) | 1.4 | 0.0 | 8.8 | -2.5
O=[N+]([O-])c1ccc(S(=O)(=O)Nc2cccc3cc4ccccc4nc23)cc1 | -1.1 | 0.3 | 79.6* | 23.7
Oc1ccccc1-c1cc(-c2ccc(F)cc2)no1 | -3.6 | 0.1 | -21.7 | 7.1
O=C1COC(=NC2CCCCC2)N1C1CCCCC1 | 0.0 | 0.0 | -5.1 | -5.1
COc1ccc(CCC(=O)Nc2ccc3nc4n(c(=O)c3c2)CCCC4)cc1 | 1.2 | 0.0 | -0.1 | -11.6
CNC(=O)c1ccccc1Nc1cc(NC(=O)CCc2ccccc2)ncc1C(F)(F)F | -1.5 | 0.4 | 63.9* | -2.9
O=C(CN1C(=O)/C(=C\c2ccccc2)Oc2ccccc21)NC1CCCCC1 | -1.2 | 0.8 | -2.6 | 6.7
COC(=O)c1cc(S(=O)(=O)N2CCOCC2)cn1C | -0.4 | -0.2 | 1.3 | 0.6
Cc1cccc(NC(=O)C2(S(=O)(=O)c3ccc(Cl)cc3)CC2)c1 | -0.7 | 4.7* | -8.8 | -8.1
COc1ccc(C(=O)OCC(=O)NC(=O)NC2CCCC2)c(O)c1 | 0.8 | -0.1 | 8.4 | -6.3
CC(C)n1cnc2c(Nc3ccccc3)nc(Nc3ccc(N4CCOCC4)cc3)nc21 | 1.1 | -0.1 | -23.9 | 2.9
COc1ccc(OC)c(CN2CCN(S(=O)(=O)c3ccccc3[N+](=O)[O-])CC2)c1 | -0.2 | 0.0 | -13.4 | 36.8
Cn1cc(-c2nc(Nc3ccc(-n4cnc(N5CCC(O)CC5)n4)cc3)ncc2F)cn1 | -0.4 | 0.0 | 85.2* | -5.3
Cc1cc2ncn(CC3CCN(C(=O)c4ccccc4Br)CC3)c2cc1C | -0.9 | -0.2 | 40.2* | 37.3
Cc1ccc(S(=O)(=O)Nc2cccc(N(C)S(C)(=O)=O)c2)cc1 | 1.6 | -0.3 | -3.5 | -11.8
O=C1C2C3C=CC(C3)C2C(=O)N1/N=C/c1ccc(O)c(O)c1 (configuration not stated) | 0.5 | -0.2 | -1.8 | 17.2
Cc1ccc(NC(=O)C(C)N2Cc3ccccc3C2=O)nc1 (configuration not stated) | -0.6 | 0.1 | 81.8* | 5.1
COc1cc(NC(=O)c2cnc(N3CCc4ccccc4C3)s2)cc(OC)c1OC | -1.4 | 0.0 | 42.0* | -0.7
O=C(Nc1ccc2c(c1)OCCO2)C(=O)Nc1cccc2cccnc12 | 0.1 | 0.9 | -17.2 | -5.0
CCCn1cc(-c2ccc(Nc3nccc(-c4cncc(N5CCOCC5)c4)n3)cc2)cn1 | 1.0 | 0.2 | 46.8* | 7.3
Cc1c(S(=O)(=O)N2CCN(c3cccc(C(F)(F)F)c3)CC2)c(=O)n(C)c(=O)n1C | -1.6 | 0.7 | 6.2 | 22.4
Cn1c(SCc2ccc(F)cc2)nc2ccc(C(=O)N3CCC(C(N)=O)CC3)cc21 | 4.0 | 0.5 | -2.6 | 9.4
COc1cc(OC)c(NS(=O)(=O)c2ccccc2C#N)cc1Cl | -0.9 | 0.0 | -8.4 | 14.0
OCCNc1nc(Nc2ccccn2)nc2c1ncn2-c1ccsc1 | 0.9 | 0.0 | 69.3* | -4.9
SMILES | GPR151 ag | FBW7 act | TEAD-YAP block | MITF inh
CC1CCCCN1C(=O)c1ccc2c(c1)C(=O)N(CCC1=CCCCC1)C2=O (configuration not stated) | -0.5 | 0.0 | -3.8 | 9.3
C1CN(CC23CCC4CC(CC(C4)C2)C3)CCO1 | 0.6 | -0.1 | 14.5 | 3.5
O=C(Nc1ccc2ncccc2c1)c1ccco1 | -0.6 | -0.1 | -52.6 | -7.6
CN(C)CCNC(=S)Nc1ccc(F)cc1 | -0.5 | 0.0 | 4.9 | -24.3
Cc1nn(CC(=O)N2CCOCC2)c(=O)c2cc3sccc3n12 | -0.7 | 0.0 | 4.1 | 7.6
CC1(C)C(=O)NCCN1C(=O)c1ccc(C(=O)c2ccccc2)cc1 | -0.6 | 0.0 | 38.6* | -15.7
Oc1ccc(CCNc2nc(Nc3ccncc3)nc3nc[nH]c23)cc1 | -0.8 | 0.1 | 15.8 | -1.6
Cc1cnc(NC(=O)COc2ccc([N+](=O)[O-])cc2)s1 | -1.7 | -0.4 | -31.4 | 16.3
CC(=O)N1C(=S)NC(=O)/C1=C/c1cc2cc(C)ccc2nc1N1CCOCC1 | 0.6 | 0.0 | 37.6* | -0.7
CCCC(=O)Nc1nnc(-c2ccc(Cl)s2)o1 | 1.3 | -0.1 | -21.3 | -6.5
Cc1nn(C)c(C)c1NC(=O)CSc1nccc(-c2ccc(Cl)cc2)n1 | 1.1 | 0.1 | -0.4 | 3.6
CC1=NN(c2ccccc2)C(=O)/C1=C/c1ccc(Cl)cc1 | 1.8 | -0.1 | -1.5 | 4.3
COC(=O)CSc1nc2sc3c(c2c(=O)n1-c1ccccc1)CC(C)(C)OC3 | -0.1 | 0.0 | -3.5 | 9.9
O=C(CCC(=O)Nc1cccc(Cl)c1)N/N=C/c1ccccc1O | -0.1 | 0.5 | 6.7 | 56.3*
COCc1[nH]nc2c1C(c1ccccc1C(F)(F)F)C(C#N)=C(N)O2 (configuration not stated) | -0.3 | -0.1 | 17.8 | -2.1
COc1cc(Nc2nc3c(Nc4ccccc4)ncnc3n2C(C)C)cc(OC)c1OC | -3.5 | -0.1 | 38.1* | 4.5
COc1cc(-c2cnc3c(NCc4cccnc4)nccn23)cc(OC)c1OC | 0.3 | -0.1 | 39.3* | -9.2
CC(=O)CSc1ccc(-c2nc3cc(C)c(C)cc3[nH]2)cn1 | -1.3 | -0.2 | 81.4* | -4.9
CCC(=O)N1CCN=C1SCc1cccc(Cl)c1 | -0.9 | 0.0 | -3.1 | -5.4
Cc1cc(NCCc2ccc(O)cc2)nc(Nc2ccc(N3CCOCC3)cc2)n1 | 2.4 | -0.3 | 62.4* | 26.1
CC(C)N(CCNc1nc(Nc2ccccn2)nc2c1ncn2C(C)C)C(C)C | -0.3 | 0.1 | 43.0* | -1.3
COc1cccc(CSc2nncn3c2cc2oc(C)cc23)c1 | -0.7 | 24.5* | -5.1 | 6.2
CCC[n+]1c(/C=C2\Sc3ccccc3N2CC)ccc2ccccc21 | 4.0 | -0.1 | 87.5* | 6.7
Cc1ccnc(NC(=S)NC(=O)c2ccccc2)c1 | 0.6 | 0.1 | 33.8* | -3.4
CCCCNc1cc(N2CCN(CCO)CC2)c2noc3c2c1C(=O)c1ccccc1-3 | -0.8 | -0.4 | 19.6 | 53.8*
SMILES | GPR151 ag | FBW7 act | TEAD-YAP block | MITF inh
Cc1sc2ncnc(N/N=C/c3ccccn3)c2c1C | -0.6 | -0.8 | 92.3* | 20.0
COc1ccc(N2C(=O)CN(C3CCSCC3)CC23CCCC3)cc1 | 1.2 | 0.7 | 5.3 | 34.8
Cc1nccn1-c1cc(NCCNC(=O)Nc2ccc(F)c(Cl)c2)ncn1 | -0.5 | 0.0 | 78.2* | 2.8
COC(=O)c1ccc(C)c(NS(=O)(=O)c2ccc(OC)c(Cl)c2)c1 | -1.0 | 0.1 | 41.2* | -5.4
O=C(COC(=O)c1cc(F)c(F)cc1Cl)Nc1ccc(F)cc1 | -0.5 | 0.1 | -2.8 | -0.8
c1ccc(-c2nc(NC3CC3)c3[nH]cnc3n2)cc1 | 1.2 | 0.2 | 13.4 | 6.0
COc1ccc(-c2cccc3cnc(NC4CCC(C(=O)N5CCCC5)CC4)nc23)cc1F (configuration not stated) | -2.5 | 1.7 | 82.9*! | 8.7
